S2 tox: cell viability loss in ATXN counter-screen | S2 cells (HEK-293 line with an ATXN2-luciferase reporter) viability, CellTiter-Fluor protease fluorescence, 24 h | Potency, µM (highest dose often 56.7 µM), actives largely listed as cytotoxic | actives 0.49% (n = 400,000); note: nearly all actives have a fitted effect of over 40% in size
HepG2 viability: counter-screen for TGF-b inhibitors: cytotoxicity in HepG2 cells; HepG2 CAGA-GFP viability, ATP luminescence, 18 h; Potency, µM (highest dose often 46.1 µM), inactives show at the top dose activity change, negative = cytotoxicity, actives largely listed as cytotoxic; actives 0.76% (n = 410,000); AID 588856
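CellTiter-Glo luminescence gave cytotoxicity after 18 hours at 37 degrees C. The cells were HepG2 CAGA-GFP in 1% FBS DMEM, stimulated with 500 pg/mL TGF-beta after compound addition. %Activity was normalised to no-cell wells (complete cell-killing) and DMSO (no toxicity), and curves were fitted and classified.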
Nrf2 inh: blocks Nrf2 signaling. Potency, µM (titrated, usually from 46 µM), for inactives: at the highest dose activity change, negative = inhibition, hits mostly inhibitors. actives 2.1% (n = 360,000). A549 ARE-Fluc reporter, luciferase luminescence, 18-24 h. AID 504444; note: % is set by controls: 0 for no effect and ±100 for the full control effect; nearly all actives have a fitted effect of over 60% in size
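Two sequential reads on A549 ARE_Fluc cells exposed to compound for 18-24 h: a CellTiter-Fluor fluorescence read for viability, then a luciferase luminescence read for Nrf2/ARE activity.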
A549 viability: A549 cytotoxicity, counter-screen for Nrf2 inhibitors | actives 0.16% (n = 390,000) | AID 504648 | A549 ARE-Fluc cells, CellTiter-Fluor viability, 18-24 h | Potency, µM (titrated, usually from 46 µM), inactives show top-dose activity change, negative = cytotoxicity, most hits filed as inhibitors; note: % is set by controls: 0 for no effect and ±100 for the full control effect
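A549 ARE_Fluc cells in 5% FBS OPTI-MEM were exposed to compounds in concentration-response for 18-24 h at 37 deg C. Viability was read by CellTiter-Fluor fluorescence (Ex 405/Em 525) after 30 min, before the luciferase read.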
TGFb inhibitor: blocks TGF-b signaling; HepG2 CAGA-GFP TGF-b/SMAD3 reporter, GFP fluorescence, 18 h; TGF-beta stimulated, 500 pg/mL final; Potency, µM (titrated, usually from 46.1 µM), without a hit: at the highest dose activity, negative = inhibition, actives largely listed as inhibitors; actives 1.2% (n = 410,000); note: % is set by controls: 0 for no effect and ±100 for the full control effect; nearly all actives have a fitted effect of over 65% in size
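First, reporter cells (HEPG2 CAGA-GFP) rested 2 h at 37 degrees C. Next, compounds were pinned in and TGF-beta added to 500 pg/mL final. After 18 h, GFP was imaged per cell and summed per well.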
ATXN2 expr inh: inhibitors of ATXN2 expression | HEK-293 ATXN2-luciferase reporter, luminescence, 24 h | Potency, µM (highest dose often 57 µM), for inactives: at the top dose activity change, negative = inhibition, usual class: inhibitors | actives 0.72% (n = 360,000); note: % is set by controls: 0 for no effect and ±100 for the full control effect; nearly all actives have a fitted effect of over 55% in size
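ATXN2-luciferase reporter cells (luciferase flanked by upstream and downstream ATXN2 gene portions) were treated 24 h at 37 °C with compounds at up to 57 uM. SteadyGlo luminescence gave expression; GF-AFC fluorescence gave viability.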
Active calls of the source: *; i = inactive; ? = inconclusive; / = no result given; ! = not confirmed by another sample; [ ] = dose if it differs, or a comment. The list is not random: actives were taken first. Their share in the collection is about 3.8%. Calls come from the whole dose curve; as a rule, active = well fitted curve in the direction sought with a large enough effect; inconclusive = small, poorly fitted or top-dose-only effect, or another doubt; inactive = no such curve, though single readings can be large; an effect the other way counts as inactive or inconclusive. Potency is the fitted concentration of half-maximal effect.

SMILES	S2 tox	HepG2 viability	Nrf2 inh	A549 viability	TGFb inhibitor	ATXN2 expr inh
Cc1ccc([C@H]2C[C@@H](O)[C@H](n3cc(C4CC4)nn3)CN2CC2CCCCC2)cc1	i	-7.4%	/	/	0.1%	-10.1%
CCCC(O)(c1ccccc1)C(CN1CCOCC1)c1ccccc1 (stereo not given)	i	-1.1%	-18.2%	0.0%	0.0%	-3.9%
Cc1nc(SCc2nc3ccc(Cl)cc3[nH]2)c2oc3ccccc3c2n1	?	-14.7%	?	-14.3%	7.94µM*	?
CCOC(=O)[C@H](CCc1ccccc1)N[C@H]1CCc2ccccc2N(CC(=O)O)C1=O	35.5µM*!	11.9%	4.5%	1.1%	9.1%	24.3µM*!
Cn1cc(C(=O)c2ccc(Cl)cc2Cl)cc1C(=O)N/N=C(\N)COc1ccc(Cl)cc1Cl	?	-3.2%	20.6µM*	?	?	?
COc1cccc2sc(=NC(=O)CS(=O)(=O)c3ccc(F)cc3)n(C)c12	i	1.5%	-24.0%	0.6%	?	7.6%
O=C(Nc1ccccn1)c1ccc(S(=O)(=O)c2ccc(Cl)cc2)cc1	i	-2.1%	5.8µM*	-12.2%	?	7.4%
O=C(/C=C/c1ccc(-c2ccccc2[N+](=O)[O-])o1)c1ccc(Br)cc1	i	-18.7%	-7.5%	-0.4%	-17.0%	?
Cc1ccc(S(=O)(=O)CCC(=O)c2cccc([N+](=O)[O-])c2)cc1	?	-66.9%	3.2%	-3.0%	11.2µM*	?
Cc1nc(N2CCOCC2)c2c(C(=O)N(C)Cc3ccccc3)c(C)oc2n1	/	7.1%	17.2%	9.0%	-2.9%	/
CN(c1ccccc1)S(=O)(=O)c1cccc(NC(=O)c2cc(=O)c3ccccc3o2)c1	?	-6.9%	?	-7.8%	6.7%	12.6µM*
Cc1cccc(CNC(=O)c2cc3cc(S(=O)(=O)N4CCCCC4)ccc3n2C)c1	/	-25.6%	/	3.9%	8.7%	/
NS(=O)(=O)c1ccc(CCNc2nn3c(-c4cccc(OC(F)(F)F)c4)cnc3s2)cc1	?	-23.5%	/	/	?	25.1µM*
Cc1cc(C(=O)Nc2sc(C)c(-c3ccc(F)cc3)c2C(N)=O)no1	i	-15.8%	?	4.9%	?	47.0%
COc1ccc(-n2c(CNc3ccc(C)cc3)nnc2SCC(=O)Nc2nc(-c3ccccc3)cs2)cc1	22.4µM*	-22.3%	?	-21.5%	-1.7%	17.8µM*
Cc1csc(Nc2nc(N)c(C(=O)Nc3cc(Cl)ccc3F)o2)n1	i	-20.1%	?	-12.8%	2.3%	-17.4%
COc1ccc(CN(C)CC(=O)Nc2ccccc2-c2ccccc2)c(OC)c1	i	-0.8%	?	-11.9%	?	-19.7%
N#CCc1ccc(OCCCN2CCC(C(O)(c3ccccc3)c3ccccc3)CC2)cc1	?	/	/	/	/	0.0%
COc1cc(C(=O)NC2CCCc3c2cnn3-c2ccccc2F)cc(OC)c1OC (stereo not given)	i	-11.6%	6.51µM*	-13.8%	-12.9%	-17.1%
C=CC[C@@H](CC(=O)N[C@@H](CO)Cc1ccccc1)C(=O)N[C@@H](COC(=O)[C@@H](CC=C)CC(=O)OC(C)(C)C)Cc1c[nH]c2ccccc12	?	-21.3%	5.1%	-14.8%	?	-21.6%
CC1CCC2C(=O)N(c3ccc(Cc4ccncc4)cc3)C(=O)C2C1 (stereo not given)	i	-31.4%	10.3µM*	-14.4%	?	-17.5%
COc1cc2c(c(OC)c1OC)-c1ccc(SC)c(=O)cc1C(NC(=O)c1ccccc1)CC2 (stereo not given)	?	1.1%	?	18.4µM*	?	12.0%
COc1cc(C(=O)NC2CCN(C)CC2)ccc1Nc1ncc2c(n1)N(C1CCCCC1)CCC(=O)N2C	?	12.6µM*	?	?	?	0.0%
CCN(CC)CCC(=O)N1C/C(=C/c2ccccc2)C(=O)/C(=C\c2ccccc2)C1	13.4µM*	-104.1%	10.9%	-6.0%	2.82µM*	23.8µM*
CN(C(=O)c1ccc(Oc2ccc([N+](=O)[O-])cc2)cc1)C1CCCCC1	i	-24.9%	25.9µM*	-7.7%	?	-25.7%
SMILES	S2 tox	HepG2 viability	Nrf2 inh	A549 viability	TGFb inhibitor	ATXN2 expr inh
Cc1ccc2nc(C3CCCCC3)c(Cc3cccc(F)c3)n2c1	?	-11.5%	/	/	?	?
O=C(CSc1nnnn1-c1ccc2c(c1)OCCO2)Nc1nc2c(s1)CCCC2	?	-50.2%	13µM*	?	?	-36.9%
O=C(Nc1ccc(F)c(F)c1)c1ccc(-n2cncn2)c([N+](=O)[O-])c1	i	-7.7%	10.3µM*	-14.5%	-8.8%	-29.0%
COc1ccc(CC(=O)N2CCN(c3ccccc3OC)CC2)cc1OC	i	-23.6%	-28.4%	5.4%	-0.2%	-2.9%
COCCCN(C(=O)c1ccc(N2CCCC2=O)cc1)c1c(N)n(Cc2ccccc2)c(=O)[nH]c1=O	i	-1.3%	18.9%	-4.9%	-12.8%	3.7%
CC(C)Cn1c(N)c(C(=O)COC(=O)c2ccc(O)cc2)c(=O)n(C)c1=O	?	5.6%	-8.2%	0.3%	-22.5%	/
Cc1ccc(NC(=S)NC(C)CCc2ccccc2)cc1C (stereo not given)	i	-7.7%	-13.8%	15.8%	?	-24.2%
CCN(CC)c1ccc(-c2nnc(SCC(=O)Nc3ccccc3C#N)n2-c2ccccc2)cc1	i	-10.6%	?	?	-9.4%	-7.5%
COc1ccccc1NS(=O)(=O)c1ccc(NC(=O)c2ccccn2)cc1	i	2.8%	20.6µM*	-13.2%	25.7%	-6.9%
COc1ccc(-c2cc(C(F)(F)F)nc(S(C)(=O)=O)n2)cc1	17.8µM*	-100.6%	?	2.5%	3.55µM*	?
Cn1cc(CN2CCCC(C(=O)Nc3cccc(-c4cc5ccccc5[nH]4)c3)C2)cn1 (stereo not given)	i	-34.3%	23.1µM*	?	?	-37.8%
O=C(CSc1nc(-c2ccccc2)c(-c2ccccc2)[nH]1)N1CCN(S(=O)(=O)c2ccccc2)CC1	i	-44.7%	16.4µM*	-27.4%	-14.0%	-20.0%
Cn1nnnc1Sc1ncnc2scc(-c3ccc(Cl)cc3)c12	11.2µM*	-100.9%	?	?	?	14.1µM*
Cc1cccc(OCCn2c(NC(=O)c3ccco3)nc3ccccc32)c1	/	-24.1%	18.4µM*	-4.3%	-6.4%	?
O=C(CCc1ccccc1)NC1(Cc2ccccc2)CCN(CCc2cccs2)C1=O (stereo not given)	?	-15.0%	10.3%	1.9%	?	-22.4%
COc1cc(C(=O)Nc2ccc3oc(-c4cccnc4)nc3c2)cc(OC)c1OC	i	28.6%	?	-2.3%	0.2%	-26.8%
Cc1cc(C)c[n+](C(C)C(=O)c2ccc(Cl)cc2)c1 (stereo not given)	i	-18.7%	-36.2%	1.2%	19.8%	-10.8%

Screening results (PubChem)
